Data: PubChem BioAssay AID1159580 (chemical genetic matrix, 2015)
“And” between values parts separate entries of the source, which are not always exact repeats. Equal entries are not always repeated. The whole screen tested about 5,500 compounds, of which about 2,000 (36%) were called active. Inconclusive results (about 18%) are left out. Rule as the data show it: active = normalized growth mostly below about 0.91 (no sharp cut-off); inconclusive = no clear call, values can overlap the other calls; inactive = mostly above about 0.92. This is one part of the list.

Assay: chemical genetic growth profiling, strain panel (AID 1159580);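 also: tested at 20 µM; growth read once vehicle control cultures reached saturation at 30 °C; 1 = growth at the plate median or of vehicle wells; lower values mean less growth of the strain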
Details: growth OD

Measured: normalized growth

CN1Cc2c(N)cccc2C(c2ccccc2)C1 (centres undefined)
inactive: S. cerevisiae deletion strains, locus YJR075W, strain HOC1, active compounds read low 1.01 and 0.995 | S. cerevisiae deletion strains, locus YKL009W, strain mrt4, active compounds read low 1 | S. cerevisiae deletion strains, locus YKL068W, active compounds read low 1 | S. cerevisiae deletion strains, locus YKL085W, strain MDH1 (second series), active compounds read low 1.01 | S. cerevisiae deletion strains, locus YKL085W, strain MDH1, active compounds read low 1.01 | S. cerevisiae deletion strains, locus YKL160W, strain elf1, active compounds read low 1.02 | S. cerevisiae deletion strains, locus YKL190W, strain CNB1, active compounds read low 1.01 | S. cerevisiae deletion strains, locus YKR001C, strain vps1, active compounds read low 1 | S. cerevisiae deletion strains, locus YKR026C, strain gcn3, active compounds read low 1.01 | S. cerevisiae deletion strains, locus YKR091W, strain srl3, active compounds read low 1 | S. cerevisiae deletion strains, locus YLL001W, strain dnm1, active compounds read low 1.01 | S. cerevisiae deletion strains, locus YLL026W, active compounds read low 1.01 | S. cerevisiae deletion strains, locus YLL041C, strain sdh2, active compounds read low 1.01 | S. cerevisiae deletion strains, locus YLR027C, strain aat2, active compounds read low 1.02 | S. cerevisiae deletion strains, locus YLR039C, strain RIC1, active compounds read low 1.03 | S. cerevisiae deletion strains, locus YLR058C, strain SHM2, active compounds read low 1 | S. cerevisiae deletion strains, locus YLR102C, strain apc9, active compounds read low 1.01 | S. cerevisiae deletion strains, locus YLR113W, strain HOG1, active compounds read low 0.982 | S. cerevisiae deletion strains, locus YLR221C, strain rsa3, active compounds read low 0.994 | S. cerevisiae deletion strains, locus YLR258W, strain gsy2, active compounds read low 0.99 | S. cerevisiae deletion strains, locus YLR262C, strain YPT6 (second series), active compounds read low 1.03 | S. cerevisiae deletion strains, locus YLR262C, strain YPT6, active compounds read low 1.05 | S. cerevisiae deletion strains, locus YLR268W, strain sec22, active compounds read low 1.02 | S. cerevisiae deletion strains, locus YLR320W, strain mms22, active compounds read low 0.971 | S. cerevisiae deletion strains, locus YLR330W, strain CHS5, active compounds read low 1.01 | S. cerevisiae deletion strains, locus YLR342W, strain FKS1 (second series), active compounds read low 1.06 | S. cerevisiae deletion strains, locus YLR342W, strain FKS1, active compounds read low 1.01 | S. cerevisiae deletion strains, locus YLR357W, strain rsc2, active compounds read low 0.982 | S. cerevisiae deletion strains, locus YLR370C, strain arc18, active compounds read low 1 | S. cerevisiae deletion strains, locus YLR371W, strain rom2, active compounds read low 1.02 | S. cerevisiae deletion strains, locus YLR384C, strain iki3, active compounds read low 1.01 | S. cerevisiae deletion strains, locus YLR418C, strain cdc73, active compounds read low 1.01 | S. cerevisiae deletion strains, locus YML016C, strain PPZ1, active compounds read low 1 | S. cerevisiae deletion strains, locus YML032C, strain rad52, active compounds read low 0.994 | S. cerevisiae deletion strains, locus YML120C, strain ndi1, active compounds read low 1.02 | S. cerevisiae deletion strains, locus YML124C, strain tub3, active compounds read low 1.01 | S. cerevisiae deletion strains, locus YMR058W, strain fet3, active compounds read low 1.02 | S. cerevisiae deletion strains, locus YMR078C, strain ctf18, active compounds read low 1.02 | S. cerevisiae deletion strains, locus YMR125W, strain sto1, active compounds read low 0.995 | S. cerevisiae deletion strains, locus YMR129W, active compounds read low 1.01 | S. cerevisiae deletion strains, locus YMR205C, strain PFK2, active compounds read low 1.04 | S. cerevisiae deletion strains, locus YMR223W, strain ubp8, active compounds read low 1.03 | S. cerevisiae deletion strains, locus YMR231W, strain pep5, active compounds read low 1 | S. cerevisiae deletion strains, locus YMR263W, strain SAP30, active compounds read low 1 | S. cerevisiae deletion strains, locus YMR307W, strain GAS1, active compounds read low 1.02 | S. cerevisiae deletion strains, locus YNL067W, strain RPL9B, active compounds read low 0.988 | S. cerevisiae deletion strains, locus YNL071W, strain lat1, active compounds read low 1.01 | S. cerevisiae deletion strains, locus YNL153C, strain GIM3, active compounds read low 0.969 | S. cerevisiae deletion strains, locus YNL175C, strain NOP13, active compounds read low 0.977 | S. cerevisiae deletion strains, locus YNL183C, strain NPR1, active compounds read low 0.929 | S. cerevisiae deletion strains, locus YNL197C, strain WHI3, active compounds read low 0.984 | S. cerevisiae deletion strains, locus YNL209W, strain ssb2, active compounds read low 0.994 | S. cerevisiae deletion strains, locus YNL224C, strain SQS1, active compounds read low 0.998 | S. cerevisiae deletion strains, locus YNL233W, strain BNI4, active compounds read low 0.981 | S. cerevisiae deletion strains, locus YNL248C, strain rpa49, active compounds read low 1.03 | S. cerevisiae deletion strains, locus YNL250W, strain rad50, active compounds read low 1.02 | S. cerevisiae deletion strains, locus YNL271C, strain bni1, active compounds read low 1.01 | S. cerevisiae deletion strains, locus YNL298W, strain CLA4, active compounds read low 1.01 | S. cerevisiae deletion strains, locus YNL307C, strain MCK1, active compounds read low 1.02 | S. cerevisiae deletion strains, locus YNL322C, strain KRE1 (second series), active compounds read low 1.01 | S. cerevisiae deletion strains, locus YNR049C, strain mso1, active compounds read low 1.02 | S. cerevisiae deletion strains, locus YNR052C, strain pop2, active compounds read low 1.02 | S. cerevisiae deletion strains, locus YOL006C, strain TOP1, active compounds read low 0.997 | S. cerevisiae deletion strains, locus YOL012C, strain htz1 0.779 | S. cerevisiae deletion strains, locus YOL147C, strain pex11, active compounds read low 1.01 | S. cerevisiae deletion strains, locus YOR001W, strain rrp6, active compounds read low 1.02 | S. cerevisiae deletion strains, locus YOR061W, strain CKA2, active compounds read low 1.01 | S. cerevisiae deletion strains, locus YOR069W, strain VPS5, active compounds read low 1.01 | S. cerevisiae deletion strains, locus YOR070C, strain gyp1, active compounds read low 1 | S. cerevisiae deletion strains, locus YOR080W, strain dia2, active compounds read low 1.02 | S. cerevisiae deletion strains, locus YOR083W, strain WHI5 (second series), active compounds read low 0.983 | S. cerevisiae deletion strains, locus YOR083W, strain WHI5, active compounds read low 0.989 | S. cerevisiae deletion strains, locus YOR106W, strain vam3, active compounds read low 1.03 | S. cerevisiae deletion strains, locus YOR136W, strain idh2, active compounds read low 1.01 | S. cerevisiae deletion strains, locus YOR144C, strain elg1, active compounds read low 1.01 | S. cerevisiae deletion strains, locus YOR184W, strain ser1, active compounds read low 1.01 | S. cerevisiae deletion strains, locus YOR231W, strain MKK1, active compounds read low 0.986 | S. cerevisiae deletion strains, locus YOR265W, strain rbl2, active compounds read low 1.01 | S. cerevisiae deletion strains, locus YOR270C, strain vph1, active compounds read low 1.04 | S. cerevisiae deletion strains, locus YOR290C, strain snf2, active compounds read low 0.99 | S. cerevisiae deletion strains, locus YOR316C, strain cot1, active compounds read low 1.02 | S. cerevisiae deletion strains, locus YPL051W, strain arl3, active compounds read low 1.01 | S. cerevisiae deletion strains, locus YPL055C, strain LGE1, active compounds read low 0.96 and 0.983 | S. cerevisiae deletion strains, locus YPL078C, strain atp4, active compounds read low 1.03 | S. cerevisiae deletion strains, locus YPL106C, strain sse1, active compounds read low 0.969 | S. cerevisiae deletion strains, locus YPL240C, strain hsp82, active compounds read low 1 | S. cerevisiae deletion strains, locus YPL241C, strain CIN2, active compounds read low 1.01 and 0.99 | S. cerevisiae deletion strains, locus YPL256C, strain CLN2, active compounds read low 0.974 | S. cerevisiae deletion strains, locus YPR119W, strain clb2, active compounds read low 1.01 | S. cerevisiae deletion strains, locus YPR141C, strain kar3, active compounds read low 1.02 | S. cerevisiae deletion strains, locus YPR163C, strain tif3, active compounds read low 1.01 | S. cerevisiae deletion strains, locus YPR167C, strain met16, active compounds read low 1.01 | S. cerevisiae deletion strains, strain wtn01, active compounds read low 1.02 | S. cerevisiae strains, strain wild type, active compounds read low 1
